Source: PubChem BioAssay (National Center for Advancing Translational Sciences (NCATS))
TGFb SMAD3 inh: blocks TGF-b signaling. Potency, µM (series often up to 46.1 µM), for the others: top-dose activity, negative = inhibition, usual class: inhibitors. 410,000 compounds, 1.2% hits. HepG2 CAGA-GFP TGF-b/SMAD3 reporter, GFP fluorescence, 18 h; TGF-beta stimulated, 500 pg/mL final; also: % is scaled to controls: 0 for no effect and ±100 for the full control effect; nearly all actives have a fitted effect of over 65% in size
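HEPG2 CAGA-GFP reporter cells (1000/well, DMEM with 1% FBS) received compounds, then recombinant TGF-beta at 500 pg/mL final for 18 hours at 37 degrees C. Per-cell GFP summed per well was normalised to unstimulated and stimulated DMSO controls before curve fitting.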
HT1080 IDH1KD tx: HT-1080 IDH1 knockdown cell toxicity (counter line); HT-1080 IDH1 knockdown viability, ATP luminescence, 48 h; Potency, µM (top dose mostly 46.1 µM), without a hit: at the top dose activity, negative = toxicity, most hits filed as cytotoxic; 360,000 compounds, 2% hits;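 also: 0% = DMSO wells and -100% = cell-free medium wells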
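Knockdown cells (IDH1KD HT-1080) received compounds 2 h after plating at 750 cells/well and were kept 48 h at 37 °C in 5% FBS RPMI. A CellTiter-Glo luminescence read gave % activity for curve fitting.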
HepG2 tox: counter-screen for TGF-b inhibitors: cytotoxicity in HepG2 cells. HepG2 CAGA-GFP viability, ATP luminescence, 18 h. Potency, µM (titrated, usually from 46.1 µM), without a hit: top-dose activity change, negative = cytotoxicity, usual class: cytotoxic. 410,000 compounds, 0.76% hits
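CellTiter-Glo luminescence gave cytotoxicity after 18 hours at 37 degrees C. The cells were HepG2 CAGA-GFP in 1% FBS DMEM, stimulated with 500 pg/mL TGF-beta after compound addition. %Activity was normalised to no-cell wells (complete cell-killing) and DMSO (no toxicity), and curves were fitted and classified.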
S2 tox: viability counter-screen for ATXN expression inhibitors | Potency, µM (series often up to 56.7 µM), most hits filed as cytotoxic | S2 cells (HEK-293 line with an ATXN2-luciferase reporter) viability, CellTiter-Fluor protease fluorescence, 24 h | 400,000 compounds, 0.49% hits; also: nearly all actives have a fitted effect of over 40% in size
HT1080NT lethal: kills 2HG-producing HT-1080-NT fibrosarcoma cells; HT-1080-NT fibrosarcoma viability, CellTiter-Glo ATP luminescence, 48 h; Potency, µM (highest dose often 46.1 µM), inactives show at the top dose activity, negative = less viability, hits mostly cytotoxic; 360,000 compounds, 1.6% hits; AID 686970;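 also: NT is the 2HG producing partner of a matched IDH1 knockdown line; 0% = DMSO-treated cells and -100% = media-only wells without cells; nearly all actives have a fitted effect of over 55% in size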
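A 48-hour cytotoxicity screen used HT-1080-NT cells plated 2 hours before compound delivery. ATP-based CellTiter-Glo luminescence measured viability, normalized to DMSO and no-cell controls.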
ATXN2 expr inh: reduces ATXN2 reporter expression in HEK-293 cells. HEK-293 ATXN2-luciferase reporter, luminescence, 24 h. 360,000 compounds, 0.72% hits. Potency, µM (top dose mostly 57 µM), for the others: top-dose activity change, negative = inhibition, most hits filed as inhibitors; also: % is scaled to controls: 0 for no effect and ±100 for the full control effect; nearly all actives have a fitted effect of over 55% in size
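qHTS (up to 57 uM final) was run with 24 h compound exposure of reporter cells at 37 °C. Each well was multiplexed: SteadyGlo luminescence measured ATXN2-luciferase expression after a fluorogenic Gly-Phe-AFC viability readout (25 uM final).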
* = called active by the depositor; i = inactive; ? = inconclusive; . = no result shown; [ ] = another dose, or the depositor's remark. Shown are actives, neighbours in structure and some others; about 3.8% of the full set was active somewhere. Calls follow the shape of the dose curve; as a rule, active = well fitted curve in the direction sought with a large enough effect; inconclusive = small, poorly fitted or top-dose-only effect, or another doubt; inactive = no such curve, though single readings can be large; an effect the other way counts as inactive or inconclusive. Potency is read from the fitted curve at half-maximal effect.

SMILES | TGFb SMAD3 inh | HT1080 IDH1KD tx | HepG2 tox | S2 tox | HT1080NT lethal | ATXN2 expr inh
CN(CC1CCCN(CCc2cccc(C(F)(F)F)c2)C1)C(=O)c1ccco1 (stereo not drawn) | -25% | -2% | -29% | i | -2% | -17%
O=C(O)C(O)Cc1ccc(O)c(O)c1 (stereo not drawn) | . | . | . | . | . | -12%
CC(=O)c1cccc(-c2ccc3c(c2)C(C)(Cc2ccccc2C#N)C(=O)N3)c1 (stereo not drawn) | 19% | -12% | -6% | i | -20% | -30%
COC(=O)c1ccc(OCC2c3cc(OC)c(OC)cc3CCN2C(=O)Cc2ccc(OC)cc2)cc1 (stereo not drawn) | 1% | . | -19% | i | . | -3%
CCCCCNc1nc(NCCCO)c(C#N)c2c1CN(C)CC2 | -2% | 0% | -4% | i | -12% | -6%
O=S(=O)(c1ccc(OC(F)(F)F)cc1)N1CCC(c2nc3ccccc3s2)CC1 | -21% | . | -11% | . | . | .
O=c1c(N2CCc3ccccc3C2)csc2ccc(Cl)cc12 | -1% | . | -26% | ? | . | 11%
Cc1nn(Cc2c(Cl)cccc2Cl)c(C)c1NC(=O)c1cn(-c2ccccc2)nc1-c1ccccc1 | -21% | 4.1µM* | -2% | 13µM* | 3.7µM* | 13µM*
C=C(C)COc1ccc(-c2[nH]ncc2Oc2ccccc2OCC)c(O)c1 | ? | 26µM* | -89% | i | ? | ?
O=C(Nc1ccc(N2CCN(C(=O)c3ccc(Cl)cc3)CC2)cc1)c1ccc2c(c1)OCCO2 | ? | -19% | -6% | ? | ? | ?
Cc1[nH]n(-c2ccc([N+](=O)[O-])cc2)c(=O)c1C=NCCN1CCN(C(=O)c2cccc(F)c2)CC1 | 11% | 16µM* | 7.9µM* | i | 18µM* | 6%
COc1ccc(OCC(O)CN(CC(O)COc2ccc(OC)cc2)c2cccc(O)c2)cc1 (stereo not drawn) | -28% | ? | 10µM* | i | ? | -8%
COc1cc(C2CC(=O)Nc3c2c(C)nn3-c2nncc(-c3ccc(C)cc3)n2)cc(OC)c1OC (stereo not drawn) | ? | . | -27% | i | . | -12%
O=C(CCBr)Nc1cccc2cccnc12 | 0% | . | -8% | . | . | .
CCOC(=O)c1c(C)[nH]c(C2=NNC(=NC3CC3)SC2)c1C | -6% | -11% | -28% | i | -2% | 11µM*
CC(=O)N1CCc2cc(S(=O)(=O)NCCCN3CCCCC3)ccc21 | -3% | 3% | -1% | i | -3% | 0%
Clc1ccc2nc(COc3ccccc3)[nH]c2c1 | -9% | 8.2µM* | -9% | i | 13µM* | 9%
Cc1ccccc1C(C(=O)NC1CCCC1)N(C(=O)Cn1cnc2ccccc21)c1cccc(F)c1 (stereo not drawn) | . | . | . | . | . | -6%
S=C(Nc1ccccc1)Nc1ccc(OCc2ccc(Cl)cc2Cl)cc1 | -24% | -11% | -6% | i | -10% | 1µM*
OCCNCc1ccc(OCc2ccc(Cl)cc2Cl)cc1 | ? | 21µM* | 22µM* | ? | ? | ?
C[N+]1(CC(=O)c2ccc(Cl)cc2)CCOCC1 | 11% | . | 5% | . | . | .
CCOc1ccc2nc(NC(=S)NCc3ccccc3)sc2c1 | -6% | 4µM* | -28% | i | ? | -13%
COc1cccc(-c2cc(NC=O)c3ncc(-c4ccc(OC)c(OC)c4)n3c2)c1 | ? | 6.5µM* | -27% | ? | 2.9µM* | ?
COc1cc(/C=N/NC(=S)NC2CC3CC2C2C=CCC32)ccc1O (stereo not drawn) | ? | ? | -48% | ? | 18µM* | -14%
N#C/C(=C\Nc1ccc2cn[nH]c2c1)c1nc(-c2ccc(Cl)cc2)cs1 | 14% | 15µM* | -21% | . | 18µM* | ?
SMILES | TGFb SMAD3 inh | HT1080 IDH1KD tx | HepG2 tox | S2 tox | HT1080NT lethal | ATXN2 expr inh
CC(C)CC(=O)NC(NC(=S)Nc1sc2c(c1C#N)CCCC2)C(Cl)(Cl)Cl (stereo not drawn) | 16µM* | ? | -42% | i | ? | ?
Cc1cc(N2CCN(C)CC2)nc2ccc(NC(=O)Nc3ccccc3Cl)cc12 | 40% | . | -13% | i | . | 31%
CCCCN(C)CC(O)Cn1cc(/C=C/C(=O)c2ccc(Br)cc2)c2ccccc21 (stereo not drawn) | ? | . | -97% | . | . | -9%
N/C(=C\c1ccccc1)c1ccncc1 | 8% | . | 11% | . | . | .
COc1ccc(C=CC(=O)c2ccc([N+](=O)[O-])cc2)cc1 | 0% | -20% | 14% | i | 12% | -18%
CCOC(=O)c1[nH]c2ccc(OC)cc2c1NC(=S)N1CCN(c2ccccc2OC)CC1 | ? | 13µM* | -12% | i | ? | -15%
Cc1ccc(-c2ccc(CN3C(C)C(=O)N(Cc4cn(CCC5OCCO5)nn4)CCS3(=O)=O)cc2)cc1 (stereo not drawn) | 0% | -5% | -19% | i | -7% | -11%
CN(C)C(CNC(=O)c1cccc(S(=O)(=O)N2CCN(c3ccc(F)cc3)CC2)c1)c1ccccc1 (stereo not drawn) | ? | 15µM* | -23% | i | ? | ?
CCc1ccc(-c2cc(C(=O)N/N=C/c3c[nH]c4ccccc34)[nH]n2)cc1 | ? | 3.7µM* | -73% | ? | 5.2µM* | -10%[11.3 µM]
Cc1ccc2nc(NC(=O)CN(C)S(=O)(=O)c3cccc4nsnc34)sc2c1 | -3% | 8.2µM* | -6% | i | ? | ?
CC(C)(C)n1ncc2c(=O)n(Cc3ccc(C#N)c(F)c3)cnc21 | -3% | . | -1% | . | . | .
CN(C)c1nc(-c2ccccn2)nnc1-c1ccccc1 | 2% | ? | -4% | i | -24% | 8.9µM*
CCCCOc1ccc(C(=O)NCCc2csc3nc(-c4ccccc4F)nn23)cc1 | -7% | . | -16% | i | . | 0%
CC(=O)Nc1ccc(-c2ccnc3c2CC(C(=O)Nc2cccc(C(C)=O)c2)O3)cc1 (stereo not drawn) | 7% | 0% | -4% | i | -11% | 3%
COC(=O)c1ccc(NC(=O)CSc2cn(CC(=O)N3CCCCC3)c3ccccc23)cc1 | 5.6µM* | . | -18% | . | . | .
Cc1ccc(-c2nc(Nc3cccc(O)c3)c3ccccc3n2)cc1 | ? | -28% | -71% | i | ? | -30%
C/C(CC(=O)Nc1ccc(Cl)cc1Cl)=N\NC(N)=S | ? | 7.9µM* | -26% | i | 10µM* | 5%
O=C(O)CCc1ccc(-c2ccc(Cl)cc2)n1-c1cccc(C(F)(F)F)c1 | ? | . | -60% | i | . | 1%
Cc1cc(C)c2nc(NNC(=O)c3ccc(S(=O)(=O)N4CCc5ccccc5C4)cc3)sc2c1 | ? | 6.5µM* | -40% | i | ? | ?
Cc1cccc(N2CCN(C(=O)CN3C(=O)COc4ccc(S(=O)(=O)N5CCCCCC5)cc43)CC2)c1C | ? | . | -1% | i | . | 11%
